Experimental data: PubChem BioAssay (NCATS)
Unmarked numbers belong to inactive results. Inconclusive results are not listed. Entries that show only a call come without a potency. The source made the active and inactive calls. Unless noted, calls follow the shape of the dose curve; as a rule, active = well fitted curve in the direction sought with a large enough effect; inconclusive = small, poorly fitted or top-dose-only effect, or another doubt; inactive = no such curve, though single readings can be large; an effect the other way counts as inactive or inconclusive.

What was measured:
[1] = qHTS for Activators of Parkin Expression: LOPAC Validation Assay (NLuc Reporter) (AID 720572; also: potency is read from the fitted curve at half-maximal effect)
Outline: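 Parkin promoter-driven FLuc/NLuc neuronal reporter cells; 24 h plating, 7-pt dose response, 24 h at 37 C/5% CO2; FLuc then NanoLuc reagent, 10 min each, luminescence; DMSO/positive control normalized.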

[2] = qHTS for Activators of Parkin Expression: LOPAC Validation Assay (FLuc Reporter) (AID 720573)
Outline: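 A neuronal cell line harbouring FLuc and NLuc reporters behind the Parkin promoter was exposed to compounds for 24 h. Firefly luciferase signal, measured after 10 min with detection reagent, was scaled to DMSO and positive-control wells.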

[3] = target: T1, Hexokinase-4 (Homo sapiens) + Glucokinase regulatory protein (Homo sapiens) (UniProt P35557+Q14397); assay: qHTS assay for inhibitors of recombinant human GCK-GKRP interaction: Diaphorase-coupled assay (AID 743205); also: potency is read from the fitted curve at half-maximal effect
Outline: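 Inhibitors of the GCK–GKRP complex relieve GKRP suppression of GCK, detected through a G6PDH–diaphorase cascade reducing resazurin. Human GST-GCK and FLAG-GKRP are used at 10 nM with 5 mM glucose and 0.4 mM ATP.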

[4] = target: T1, Hexokinase-4 (Homo sapiens) + Glucokinase regulatory protein (Homo sapiens); assay: qHTS assay for inhibitors of recombinant human GCK-GKRP interaction: ADP-Glo assay (AID 743206)
Outline: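 GST-GCK and FLAG-GKRP (15 nM each in the dispensed mix, with 2 uM S6P) react with 0.4 mM ATP and 5 mM glucose (final) in Hepes pH 7.6 for 60 min at room temperature. ADP is measured by ADP-Glo luminescence.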

[5] = target: T1, Hexokinase-4 (Homo sapiens) + Glucokinase regulatory protein (Homo sapiens); assay: qHTS assay for inhibitors of recombinant human GCK-GKRP interaction: HTRF assay (AID 743207)
Outline: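 Steps: dispense GCK–GKRP complex (5 nM each, GST- and FLAG-tagged) with 2 uM S6P; pin in compounds; add XL665/Eu-cryptate-labelled antibodies; incubate 60 min at room temperature; read time-resolved FRET at 665 and 615 nm.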

[6] = qHTS assay for small molecule agonists of the antioxidant response element (ARE) signaling pathway measured by Nrf2-dependant transcriptional activity (AID 720636; active = well fitted curve in the direction sought with a large enough effect in the repeat runs; an effect the other way counts as inactive or inconclusive;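 also: HepG2 cells with an ARE-driven luciferase reporter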)
Outline: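 HepG2 ARE-luc reporter line, 1% dialyzed FBS; 6 hr attachment at 37 C, compound pinned in, 16 hr at 37 C/5% CO2; ONE-Glo, 30 min RT, luminescence read.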

[7] = qHTS assay for small molecule antagonists of the retinoid-related orphan receptor gamma (ROR-gamma) signaling pathway - cell viability counter screen (AID 720652; active = well fitted curve in the direction sought with a large enough effect in the repeat runs; an effect the other way counts as inactive or inconclusive;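 also: potency is read from the fitted curve at half-maximal effect; compound exposure lasted 16 hr before ATP read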)
Outline: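 CHO cells carrying TET-inducible ROR and RORE-luciferase reporter, plated 5 hr, then dosed with compound plus doxycycline. After 16 hr at 37 C, viability read as intracellular ATP by CellTiter-Glo luminescence.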

[8] = qHTS Assay for Identifying Gametocytocidal Compounds (AID 743244); also: potency is read from the fitted curve at half-maximal effect;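 as to max response: actives lower the fluorescent signal which means gametocytes are killed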; conditions: P. falciparum 3D7 stage III-V gametocytes, alamarBlue, 72 h; max response: hits give low values
Outline: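 Stage III–V gametocytes of P. falciparum 3D7 were seeded at 20,000 cells/well onto pre-dispensed compounds. After 72 h, 37 °C, 5% CO2, alamarBlue was added for another 24 h.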

T1 sequence (P35557 whole entry, looked up): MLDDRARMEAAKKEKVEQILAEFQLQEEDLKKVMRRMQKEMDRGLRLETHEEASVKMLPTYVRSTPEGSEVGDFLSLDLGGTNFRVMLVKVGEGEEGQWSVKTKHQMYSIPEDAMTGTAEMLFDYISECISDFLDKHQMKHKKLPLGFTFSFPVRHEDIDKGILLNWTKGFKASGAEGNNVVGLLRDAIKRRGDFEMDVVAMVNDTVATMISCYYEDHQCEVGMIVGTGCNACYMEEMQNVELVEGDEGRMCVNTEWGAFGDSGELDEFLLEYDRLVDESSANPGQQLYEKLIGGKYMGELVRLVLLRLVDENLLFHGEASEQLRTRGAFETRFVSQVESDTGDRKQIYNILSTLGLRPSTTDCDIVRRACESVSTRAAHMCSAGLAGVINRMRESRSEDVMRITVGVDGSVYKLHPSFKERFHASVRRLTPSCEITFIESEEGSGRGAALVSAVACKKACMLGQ
T1 sequence (Q14397 whole entry, looked up): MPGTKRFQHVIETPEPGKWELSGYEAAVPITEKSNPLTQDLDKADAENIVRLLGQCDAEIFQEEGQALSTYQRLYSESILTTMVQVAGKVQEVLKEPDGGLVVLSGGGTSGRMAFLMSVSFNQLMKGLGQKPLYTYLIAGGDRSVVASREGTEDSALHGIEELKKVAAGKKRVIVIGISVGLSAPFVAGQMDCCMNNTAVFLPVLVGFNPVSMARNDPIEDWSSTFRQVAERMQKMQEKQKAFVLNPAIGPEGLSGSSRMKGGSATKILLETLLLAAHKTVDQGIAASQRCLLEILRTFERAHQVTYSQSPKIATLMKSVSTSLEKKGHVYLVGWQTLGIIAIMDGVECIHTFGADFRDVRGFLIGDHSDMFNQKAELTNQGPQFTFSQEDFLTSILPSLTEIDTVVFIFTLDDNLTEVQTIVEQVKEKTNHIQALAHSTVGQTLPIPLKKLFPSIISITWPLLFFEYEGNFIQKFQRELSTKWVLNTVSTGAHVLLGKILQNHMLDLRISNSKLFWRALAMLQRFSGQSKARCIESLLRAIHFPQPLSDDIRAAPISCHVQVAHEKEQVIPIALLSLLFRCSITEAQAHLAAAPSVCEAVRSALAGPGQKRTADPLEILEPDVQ

With `CCn1cnc2c(Nc3cccc(Cl)c3)nc(N[C@@H]3CCCC[C@@H]3N)nc21` the Potency [1] was “inactive”, the outcome [2] was “inactive” and the Potency [3] was “inactive”. For the same compound, the outcome [4] was “inactive” and the outcome [5] was “inactive”.

For `O=C1C=CC(=O)C=C1`, the Potency [1] was “inactive”, the outcome [2] was “inactive” and the Potency [6] was “inactive”. For the same compound, the Potency [7] was 26.6 µM (active), the Potency [3] was “inactive” and the outcome [4] was “inactive”. The outcome [5] was “inactive” and the max response [8] was 4.21%.

With `Clc1cc(I)cc(Cl)c1NC1=NCCN1` the Potency [1] was “inactive”, the outcome [2] was “inactive” and the Potency [3] was “inactive”. The outcome [4] was “inactive” and the outcome [5] was “inactive”.

In the case of `CN(N=O)c1ccc(O)c(O)c1`, the Potency [1] is reported as “inactive”, the outcome [2] is reported as “inactive” and the Potency [3] is reported as “inactive”.

For `N[C@@H](Cn1oc(=O)[nH]c1=O)C(=O)O`, the Potency [1] was “inactive”, the outcome [2] was “inactive” and the Potency [3] was “inactive”. For the same compound, the outcome [4] was “inactive” and the outcome [5] was “inactive”.

With `c1ccc2c(N3CCNCC3)cccc2c1` the Potency [1] was “inactive”, the outcome [2] was “inactive” and the Potency [3] was “inactive”. For the same compound, the outcome [4] was “inactive” and the outcome [5] was “inactive”.

For `Cc1c2ccncc2c(C)c2c1[nH]c1ccccc12`, the Potency [1] was “inactive”, the outcome [2] was “inactive” and the Potency [3] was “inactive”. For the same compound, the outcome [4] was “inactive”, the outcome [5] was “inactive” and the Potency [8] was 1.78 µM (active).

In the case of `CC1(C(=O)O)C2CCC(O2)C1(C)C(=O)O` (stereo not given), the Potency [1] is reported as “inactive”, the outcome [2] is reported as “inactive” and the Potency [3] is reported as “inactive”. For the same compound, the outcome [4] was “inactive”, the outcome [5] was “inactive” and the max response [8] was -9.57%.

For `O=S1(=O)N(CCN2CC=C(c3c[nH]c4cc(F)ccc34)CC2)c2cccc3c2N1CCC3`, the Potency [1] was “inactive”, the outcome [2] was “inactive” and the Potency [3] was “inactive”. For the same compound, the outcome [4] was “inactive” and the outcome [5] was “inactive”.

For `CC(N)[C@H](O)c1ccc(O)c(O)c1` (stereo not given in full), the Potency [1] was “inactive”, the outcome [2] was “inactive” and the Potency [3] was “inactive”. The outcome [4] was “inactive”, the outcome [5] was “inactive” and the max response [8] was 7.97%.

With `NC(N)=Nc1ccc2[nH]c3c(c2c1)C[C@@]1(O)[C@H]2Cc4ccc(O)c5c4[C@@]1(CCN2CC1CC1)[C@H]3O5` the Potency [1] was “inactive”, the outcome [2] was “inactive” and the Potency [3] was “inactive”. The outcome [4] was “inactive” and the outcome [5] was “inactive”.

In the case of `O=[N+]([O-])c1cc(O)c(O)c([N+](=O)[O-])c1`, the Potency [1] is reported as “inactive”, the outcome [2] is reported as “inactive” and the Potency [3] is reported as “inactive”. The outcome [4] was “inactive”, the outcome [5] was “inactive” and the max response [8] was -6.67%.

In the case of `C/C(O)=C(\C#N)C(=O)Nc1cc(Br)ccc1Br`, the Potency [1] is reported as “inactive”, the outcome [2] is reported as “inactive” and the Potency [3] is reported as “inactive”. The outcome [4] was “inactive”, the outcome [5] was “inactive” and the max response [8] was -6.48%.

In the case of `CN(C(=O)Cc1ccc(Cl)c(Cl)c1)C(CN1CCCC1)c1cccc(OCC(=O)O)c1` (stereo not given), the Potency [1] is reported as “inactive”, the outcome [2] is reported as “inactive” and the Potency [3] is reported as “inactive”. The outcome [4] was “inactive”, the outcome [5] was “inactive” and the max response [8] was 13%.

In the case of `CCNC(=O)[C@H]1O[C@@H](n2cnc3c(N)ncnc32)[C@H](O)[C@@H]1O`, the Potency [1] is reported as “inactive”, the outcome [2] is reported as “inactive” and the Potency [3] is reported as “inactive”. For the same compound, the outcome [4] was “inactive”, the outcome [5] was “inactive” and the max response [8] was -1.58%.

In the case of `CN1CCc2cc(O)cc3c2[C@H]1Cc1ccc(O)c(O)c1-3`, the Potency [1] is reported as “inactive”, the outcome [2] is reported as “inactive” and the Potency [3] is reported as “inactive”. For the same compound, the outcome [4] was “inactive”, the outcome [5] was “inactive” and the max response [8] was 32.9%.

With `COc1ccc2[nH]cc(CCN)c2c1` the Potency [1] was “inactive”, the outcome [2] was “inactive” and the Potency [3] was “inactive”. For the same compound, the outcome [4] was “inactive”, the outcome [5] was “inactive” and the max response [8] was 15.8%.

With `CC(=O)NBr` the Potency [1] was “inactive”, the outcome [2] was “inactive” and the Potency [3] was “inactive”. For the same compound, the outcome [4] was “inactive”, the outcome [5] was “inactive” and the max response [8] was 10.7%.

For `O=[N+]([O-])c1ccc2nc(N3CCNCC3)ccc2c1`, the Potency [1] was “inactive”, the outcome [2] was “inactive” and the Potency [3] was “inactive”. The outcome [4] was “inactive” and the outcome [5] was “inactive”.

With `C[C@@H]1[C@@H]2Cc3ccc(O)cc3[C@@]1(C)CCN2CC1CC1` the Potency [1] was “inactive”, the outcome [2] was “inactive” and the Potency [3] was “inactive”. The outcome [4] was “inactive”, the outcome [5] was “inactive” and the max response [8] was 29.7%.

With `CC(C)[C@@]1(NC(=O)[C@@H]2C[C@@H]3c4cccc5[nH]cc(c45)C[C@H]3N(C)C2)O[C@@]2(O)[C@@H]3CCCN3C(=O)[C@H](Cc3ccccc3)N2C1=O` the Potency [1] was “inactive”, the outcome [2] was “inactive” and the Potency [3] was “inactive”. For the same compound, the outcome [4] was “inactive”, the outcome [5] was “inactive” and the Potency [8] was 5.01 µM (active).

With `C[N+](C)(C)CC#CCN1CCCC1=O` the Potency [1] was “inactive”, the outcome [2] was “inactive” and the Potency [3] was “inactive”. The outcome [4] was “inactive”, the outcome [5] was “inactive” and the max response [8] was -2.31%.

With `C[N+]1(C)CCN(c2ccccc2)CC1` the Potency [1] was “inactive”, the outcome [2] was “inactive” and the Potency [3] was “inactive”. For the same compound, the outcome [4] was “inactive”, the outcome [5] was “inactive” and the max response [8] was -6.92%.

With `COc1ccc2c(c1)/C(=C/c1cnc[nH]1)C(=O)N2` the Potency [1] was 23.1 µM (active), the outcome [2] was “inactive” and the Potency [3] was “inactive”. The outcome [4] was “inactive” and the outcome [5] was “inactive”.

In the case of `NCCCP(=O)(O)O`, the Potency [1] is reported as “inactive”, the outcome [2] is reported as “inactive” and the Potency [3] is reported as “inactive”. The outcome [4] was “inactive”, the outcome [5] was “inactive” and the max response [8] was -9.88%.

For `C[C@@H]1O[C@H](C[N+](C)(C)C)CS1`, the Potency [1] was “inactive”, the outcome [2] was “inactive” and the Potency [3] was “inactive”. For the same compound, the outcome [4] was “inactive”, the outcome [5] was “inactive” and the max response [8] was 20.1%.

With `COc1ccc2[nH]c3c(c2c1)CCNC3` the Potency [1] was “inactive”, the outcome [2] was “inactive” and the Potency [3] was “inactive”. The outcome [4] was “inactive”, the outcome [5] was “inactive” and the max response [8] was -9.37%.

For `O=c1c2ccccc2[se]n1-c1ccccc1`, the Potency [1] was “inactive”, the outcome [2] was “inactive” and the Potency [3] was 14.1 µM (active). For the same compound, the outcome [4] was “inactive” and the outcome [5] was “inactive”.

With `CCCn1c(=O)c2[nH]c(C3CCCC3)nc2n(CCCOC(=O)c2ccc(S(=O)(=O)F)cc2)c1=O` the Potency [1] was “inactive”, the outcome [2] was “inactive” and the Potency [3] was “inactive”. For the same compound, the outcome [4] was “inactive”, the outcome [5] was “inactive” and the max response [8] was 11.9%.

In the case of `C[C@H](N)Cc1cccc(C(F)(F)F)c1`, the Potency [1] is reported as “inactive”, the outcome [2] is reported as “inactive” and the Potency [3] is reported as “inactive”. For the same compound, the outcome [4] was “inactive”, the outcome [5] was “inactive” and the max response [8] was 11.9%.
